Measured values published in PubChem BioAssay (NCATS).
Results filed as inconclusive are left out. Activity calls are given as the source filed them. Unless noted, calls follow the shape of the dose curve; as a rule, active = well fitted cell-killing curve with a large enough effect; inconclusive = small, poorly fitted or top-dose-only effect; inactive = flat fitted curve, though single readings scatter.

Columns and labels:
[1] = Cell Viability - LYMP2-025 (AID 976);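 also: series mostly up to about 92 µM; plate controls were DMSO only for no effect and tetraoctylammonium bromide control for full effect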
Method in brief: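 Luminescent ATP readout after 24 hr treatment of a human lymphoblastoid line (LYMP2-025, 2500 cells/well, 37 C). Reagent developed 30 min at room temperature; AC50 fitted with the Hill equation.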

[2] = Cell Viability - LYMP2-002 (AID 977);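 also: series mostly up to about 92 µM; compound exposure lasted 24 h at 37 °C; plate controls were DMSO only for no effect and 92 µM tetraoctylammonium bromide for full effect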
Method in brief: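 Human lymphoblastoid cells (2500/well) in complete medium were preincubated 5 hr at 37 C, then exposed to compounds for 24 hr at 37 C. Intracellular ATP was read by CellTiter-Glo luminescence; AC50 came from Hill-equation concentration-response fits.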

[3] = Cell Viability - LYMP2-006 (AID 978); also: series mostly up to about 92 µM; % is scaled to controls: 0 for no effect and ±100 for the full control effect; nearly all actives have a fitted effect of over 60% in size
Method in brief: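 Human lymphoblastoid cells (LYMP2-006), 2500/well in complete medium, were treated with compound for 24 hr at 37 C. Cellular ATP was read by CellTiter-Glo luminescence after 30 min, and AC50 values came from Hill-equation fits of concentration-response data.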

[4] = Cell Viability - LYMP2-007 (AID 979);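 also: cells exposed to compound for 24 h before reading; 0% = DMSO only and the negative end = 92 µM tetraoctylammonium bromide; nearly all actives have a fitted effect of over 60% in size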
Method in brief: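 Measured via luciferase-based ATP quantitation: lymphoblastoid cells, 24 hr compound exposure at 37 C, AC50 from Hill fits.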

[5] = Cell Viability - LYMP2-008 (AID 980); also: % is scaled to controls: 0 for no effect and ±100 for the full control effect; nearly all actives have a fitted effect of over 60% in size
Method in brief: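 Measured: ATP-dependent luminescence, proportional to viable cell number, in human lymphoblastoid cells treated 24 hr with compound in complete culture medium. Values are AC50s from Hill-equation modelling of qHTS titrations.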

[6] = Cell Viability - LYMP2-010 (AID 981); also: % is scaled to controls: 0 for no effect and ±100 for the full control effect; nearly all actives have a fitted effect of over 55% in size
Method in brief: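 This 24 hr viability screen uses LYMP2-010 lymphoblastoid cells, quantifies ATP via luciferase luminescence, and derives AC50 from Hill fits of qHTS concentration-response data.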

[7] = Cell Viability - LYMP2-012 (AID 982);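 also: cellular ATP by luciferase luminescence where a drop means cytotoxicity; cells exposed to compound for one day before reading; 0% = DMSO only and full loss = 92 µM tetraoctylammonium bromide; nearly all actives have a fitted effect of over 55% in size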
[8] = Cell Viability - LYMP2-014 (AID 983);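 also: series mostly up to about 92 µM; plate controls were DMSO only for no effect and 92 µM tetraoctylammonium bromide for full effect; nearly all actives have a fitted effect of over 50% in size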
Method in brief: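 Quantitative HTS in lymphoblastoid cells: 24 hr compound exposure, then CellTiter-Glo ATP luminescence. Positive control was tetraoctylammonium bromide, 6.4pM to 92 uM.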

[9] = Cell Viability - LYMP2-020 (AID 986);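 also: series mostly up to about 92 µM; plate controls were DMSO only for no effect and tetraoctylammonium bromide at 92 µM for full effect; nearly all actives have a fitted effect of over 55% in size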
Method in brief: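 Cells at 2500 per well receive a 24 hr compound exposure at 37 C. Viability is measured as ATP-dependent luciferase luminescence, with AC50 modeled from qHTS concentration-response curves.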

[10] = Cell Viability - LYMP2-024 (AID 988);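 also: plate controls were DMSO only for no effect and 92 µM tetraoctylammonium bromide for full effect; nearly all actives have a fitted effect of over 60% in size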
Method in brief: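 Cells at 2500 per well received compound for 24 hr after a 5 hr settling period. Viability was scored by CellTiter-Glo luminescence, with AC50 from Hill fits.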

[11] = Cell Viability - LYMP2-026 (AID 989); also: % is scaled to controls: 0 for no effect and ±100 for the full control effect; nearly all actives have a fitted effect of over 50% in size
Method in brief: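 Acute toxicity screen in complete culture medium, with 24 hr compound exposure at 37 C. Viability read as cellular ATP via luciferase reaction, with tetraoctylammonium bromide (6.4pM to 92 uM) as positive control.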

[12] = Cell Viability - LYMP1-002 - Assay at 24 hr (AID 993); also: % is scaled to controls: 0 for no effect and ±100 for the full control effect
Method in brief: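 Viability was judged from intracellular ATP using a luciferase read-out, following a 24-hour compound incubation at 37 C of lymphoblastoid cells seeded at 2500 per well. Concentration-response data were fitted to the Hill equation for AC50.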

[13] = Cell Viability - LYMP1-002 - Assay at 40 hr (AID 994)
Method in brief: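 Concentration-dependent ATP loss after 40 hr treatment at 37 C defined toxicity; AC50 values were obtained by fitting the standard Hill equation.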

[14] = qHTS Assay for Identification of Small Molecule Inducers of Hypoxia Response (AID 2120; active = well fitted curve in the direction sought with a large enough effect in the signal ratio, with a control signal flat, not every such curve was filed as active; the % refers to the signal ratio; also: 0% is about no effect)
Method in brief: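 HRE-bla ME-180, 2500 cells/well, 0.5% dialyzed FBS medium; cpd titration, 17 h 37 degrees C; CCF4 2.5 h RT; Ex 405, Em 460/530 ratio -> %Activity, AC50.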

[15] = molecular target: Androgen receptor (Homo sapiens) (UniProt P10275); experiment: qHTS assay for small molecule agonists of androgen receptor signaling (AID 588515; active = well fitted curve in the direction sought with a large enough effect in the signal ratio, with a control signal flat; the % refers to the signal ratio; also: % is scaled to controls: 0 for no effect and ±100 for the full control effect); conditions: AR-UAS-bla HEK293, beta-lactamase ratio, agonist 16 h; hits give high values
Method in brief: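 Stimulation of an AR-responsive β-lactamase reporter in GripTite HEK293 cells was measured after 16 h compound exposure at 37 °C, via CCF4 fluorescence after 2 h RT. EC50 from Hill fits, normalized to R1881 at 30 nM.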

[16] = Cell Viability - LYMP2-016 (AID 984); also: % is scaled to controls: 0 for no effect and ±100 for the full control effect; nearly all actives have a fitted effect of over 55% in size
Method in brief: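 Human lymphoblastoid LYMP2-016 cells, 2500 per well, treated with compounds for 24 h at 37 C. Viability read as intracellular ATP by CellTiter-Glo luminescence after 30 min at room temperature; AC50 from Hill fits of concentration-response.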

[17] = Cell Viability - LYMP2-018 (AID 985);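 also: plate controls were DMSO only for no effect and tetraoctylammonium bromide at 92 µM for full effect; nearly all actives have a fitted effect of over 50% in size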
Method in brief: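 In this qHTS viability assay, cells are treated for 24 hr and cellular ATP is quantified by luciferase-based luminescence, with tetraoctylammonium bromide as positive control.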

[18] = Cell Viability - LYMP2-022 (AID 987)
Method in brief: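 In this qHTS cytotoxicity screen, compound titrations were incubated 24 hr at 37 C with human lymphoblastoid cells in complete medium. Luciferase-based ATP luminescence provided the viability signal.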

Androgen receptor (Homo sapiens), sequence (P10275 whole entry, looked up): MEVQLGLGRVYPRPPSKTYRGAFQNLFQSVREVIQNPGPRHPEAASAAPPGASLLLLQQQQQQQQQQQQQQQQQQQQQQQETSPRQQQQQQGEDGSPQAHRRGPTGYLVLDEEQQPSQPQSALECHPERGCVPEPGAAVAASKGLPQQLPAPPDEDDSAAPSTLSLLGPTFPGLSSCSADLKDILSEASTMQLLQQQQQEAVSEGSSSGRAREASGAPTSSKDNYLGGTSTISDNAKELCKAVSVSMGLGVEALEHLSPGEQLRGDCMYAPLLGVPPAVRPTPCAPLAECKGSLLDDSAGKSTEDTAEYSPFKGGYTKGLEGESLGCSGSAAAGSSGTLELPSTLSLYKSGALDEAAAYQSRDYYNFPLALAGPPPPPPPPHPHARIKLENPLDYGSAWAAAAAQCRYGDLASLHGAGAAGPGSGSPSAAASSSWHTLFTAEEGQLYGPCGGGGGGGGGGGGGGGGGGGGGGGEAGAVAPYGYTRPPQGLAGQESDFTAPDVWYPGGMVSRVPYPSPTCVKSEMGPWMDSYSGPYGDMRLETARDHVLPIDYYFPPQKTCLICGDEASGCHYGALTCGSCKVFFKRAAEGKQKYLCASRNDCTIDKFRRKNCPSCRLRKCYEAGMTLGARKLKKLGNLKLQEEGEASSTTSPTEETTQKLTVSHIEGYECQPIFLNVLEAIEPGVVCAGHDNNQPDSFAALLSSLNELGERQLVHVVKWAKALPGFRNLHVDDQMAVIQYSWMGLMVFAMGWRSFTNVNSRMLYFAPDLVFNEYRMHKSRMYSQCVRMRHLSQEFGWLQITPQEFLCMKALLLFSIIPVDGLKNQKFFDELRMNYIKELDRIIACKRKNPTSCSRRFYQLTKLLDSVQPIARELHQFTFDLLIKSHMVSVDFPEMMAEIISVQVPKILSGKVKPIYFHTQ

CC(=O)C1(C)CC2=C(CCCC2(C)C)CC1C (stereo not given)
inactive: Potency [1] | Potency [2] | Potency [3] | Potency [4] | Potency [5] | Potency [6] | Potency [7] | Potency [8] | Potency [9] | Potency [10] | outcome [11] | Potency [12] | Potency [13] | outcome [14] | activation [15] -4.48%

Cc1ccc(C)o1
inactive: Potency [1] | Potency [2] | Potency [3] | Potency [4] | Potency [5] | Potency [6] | Potency [7] | Potency [8] | Potency [16] | Potency [17] | Potency [9] | Potency [18] | Potency [10] | outcome [11] | Potency [12] | Potency [13] | outcome [14]

CC(O)COC(C)(C)C (stereo not given)
inactive: Potency [1] | Potency [2] | Potency [3] | Potency [4] | Potency [5] | Potency [6] | Potency [7] | Potency [8] | Potency [16] | Potency [17] | Potency [9] | Potency [18] | Potency [10] | outcome [11] | Potency [12] | outcome [14]

CCNc1ccccc1
inactive: Potency [1] | Potency [2] | Potency [3] | Potency [4] | Potency [5] | Potency [6] | Potency [7] | Potency [16] | Potency [17] | Potency [9] | Potency [18] | Potency [10] | outcome [11] | Potency [12] | outcome [14] | activation [15] 1.96%

CCCCC(CC)C(=O)O (stereo not given)
inactive: Potency [1] | Potency [2] | Potency [3] | Potency [4] | Potency [5] | Potency [6] | Potency [7] | Potency [8] | Potency [16] | Potency [17] | Potency [9] | Potency [10] | outcome [11] | Potency [12] | Potency [13] | outcome [14]

O=Cc1cccc(Br)c1
inactive: Potency [1] | Potency [2] | Potency [3] | Potency [4] | Potency [5] | Potency [6] | Potency [7] | Potency [8] | Potency [16] | Potency [9] | Potency [18] | outcome [11] | Potency [12] | Potency [13] | outcome [14]

NC=O
inactive: Potency [1] | Potency [2] | Potency [3] | Potency [4] | Potency [5] | Potency [6] | Potency [7] | Potency [16] | Potency [17] | Potency [9] | Potency [18] | Potency [10] | outcome [11] | Potency [12] | Potency [13] | outcome [14]

CSCCC=O
inactive: Potency [1] | Potency [2] | Potency [3] | Potency [4] | Potency [5] | Potency [6] | Potency [7] | Potency [8] | Potency [16] | Potency [17] | Potency [9] | Potency [18] | Potency [10] | outcome [11] | Potency [13] | outcome [14]

O=C(O)c1ccccc1Cl
inactive: Potency [1] | Potency [2] | Potency [3] | Potency [4] | Potency [5] | Potency [6] | Potency [7] | Potency [8] | Potency [17] | Potency [9] | Potency [18] | outcome [11] | Potency [12] | Potency [13] | outcome [14]

COc1cccc(N)c1
inactive: Potency [1] | Potency [2] | Potency [3] | Potency [4] | Potency [5] | Potency [6] | Potency [7] | Potency [8] | Potency [16] | Potency [17] | Potency [9] | Potency [18] | Potency [10] | outcome [11] | Potency [12] | Potency [13] | outcome [14]

CCOC(=O)C(C)C(C)=O (stereo not given)
inactive: Potency [1] | Potency [2] | Potency [3] | Potency [4] | Potency [5] | Potency [6] | Potency [7] | Potency [16] | Potency [17] | Potency [9] | Potency [18] | Potency [10] | outcome [11] | Potency [12] | Potency [13] | outcome [14]

C=C(C)C(=O)OC
inactive: Potency [1] | Potency [2] | Potency [3] | Potency [4] | Potency [5] | Potency [6] | Potency [7] | Potency [8] | Potency [16] | Potency [17] | Potency [9] | Potency [18] | outcome [11] | Potency [12] | outcome [14]

Cc1ccc2c(c1[N+](=O)[O-])C(=O)c1ccccc1C2=O
inactive: Potency [1] | Potency [2] | Potency [3] | Potency [4] | Potency [5] | Potency [6] | Potency [7] | Potency [8] | Potency [16] | Potency [17] | Potency [9] | Potency [18] | outcome [11] | Potency [12] | Potency [13] | outcome [14]

O=C(O)c1cc(Cl)cc(Cl)c1
inactive: Potency [1] | Potency [2] | Potency [3] | Potency [4] | Potency [5] | Potency [6] | Potency [7] | Potency [8] | Potency [17] | Potency [9] | Potency [10] | outcome [11] | Potency [13] | outcome [14]

CCCCC=O
inactive: Potency [1] | Potency [2] | Potency [3] | Potency [4] | Potency [5] | Potency [6] | Potency [7] | Potency [8] | Potency [16] | Potency [9] | Potency [18] | Potency [10] | outcome [11] | Potency [12] | Potency [13] | outcome [14]

N#CC1(O)CCCCC1
inactive: Potency [1] | Potency [2] | Potency [3] | Potency [4] | Potency [5] | Potency [6] | Potency [7] | Potency [8] | Potency [16] | Potency [9] | Potency [18] | Potency [10] | outcome [11] | Potency [12] | Potency [13] | outcome [14]

CCCCC(CC)CNCC(CC)CCCC (stereo not given)
inactive: Potency [1] | Potency [2] | Potency [3] | Potency [4] | Potency [5] | Potency [6] | Potency [7] | Potency [8] | Potency [16] | Potency [17] | Potency [9] | Potency [18] | outcome [11] | Potency [12] | Potency [13] | outcome [14]

O=C(O)CNC(=O)c1ccc([N+](=O)[O-])cc1
inactive: Potency [1] | Potency [2] | Potency [3] | Potency [4] | Potency [5] | Potency [6] | Potency [7] | Potency [16] | Potency [17] | Potency [9] | Potency [18] | Potency [10] | outcome [11] | Potency [12] | Potency [13] | outcome [14]

C=CCn1c(=O)n(CC=C)c(=O)n(CC=C)c1=O
inactive: Potency [1] | Potency [2] | Potency [3] | Potency [4] | Potency [5] | Potency [6] | Potency [7] | Potency [8] | Potency [17] | Potency [9] | Potency [18] | Potency [10] | outcome [11] | Potency [12] | Potency [13] | outcome [14]

CC1CCCO1 (stereo not given)
inactive: Potency [1] | Potency [2] | Potency [3] | Potency [4] | Potency [5] | Potency [6] | Potency [7] | Potency [8] | Potency [16] | Potency [17] | Potency [9] | Potency [10] | outcome [11] | Potency [12] | Potency [13] | outcome [14]

C=Cc1ccccn1
inactive: Potency [1] | Potency [2] | Potency [3] | Potency [4] | Potency [5] | Potency [6] | Potency [7] | Potency [8] | Potency [16] | Potency [17] | Potency [9] | Potency [10] | outcome [11] | Potency [12] | Potency [13] | outcome [14]

O=[N+]([O-])c1ccc(NCCO)c(OCCO)c1
inactive: Potency [1] | Potency [2] | Potency [3] | Potency [4] | Potency [5] | Potency [6] | Potency [7] | Potency [16] | Potency [17] | Potency [9] | Potency [18] | Potency [10] | outcome [11] | Potency [12] | Potency [13] | outcome [14]

S=C([S-])NCCNC(=S)[S-].[Zn+2]
inactive: Potency [1] | Potency [2] | Potency [3] | Potency [4] | Potency [5] | Potency [6] | Potency [7] | Potency [8] | Potency [16] | Potency [17] | Potency [9] | Potency [18] | Potency [10] | outcome [11] | Potency [12] | Potency [13] | outcome [14]
